Experimental data from PubChem BioAssay AID1851 (National Center for Advancing Translational Sciences (NCATS), 2009).
Hit rate of the full screen: of about 16,000 compounds, about 2,600 (16%) were called active. Roughly 20% stayed inconclusive and do not appear here. Calls come from the whole dose curve; as a rule, active = well fitted curve in the direction sought with a large enough effect; inconclusive = small, poorly fitted or top-dose-only effect, or effect the other way; inactive = no such curve, though single readings can be large or run the other way. Not all results are given here.

Target: Cytochrome P450 2D6 (Homo sapiens) (UniProt P10635)
Sequence (P10635 whole entry, looked up): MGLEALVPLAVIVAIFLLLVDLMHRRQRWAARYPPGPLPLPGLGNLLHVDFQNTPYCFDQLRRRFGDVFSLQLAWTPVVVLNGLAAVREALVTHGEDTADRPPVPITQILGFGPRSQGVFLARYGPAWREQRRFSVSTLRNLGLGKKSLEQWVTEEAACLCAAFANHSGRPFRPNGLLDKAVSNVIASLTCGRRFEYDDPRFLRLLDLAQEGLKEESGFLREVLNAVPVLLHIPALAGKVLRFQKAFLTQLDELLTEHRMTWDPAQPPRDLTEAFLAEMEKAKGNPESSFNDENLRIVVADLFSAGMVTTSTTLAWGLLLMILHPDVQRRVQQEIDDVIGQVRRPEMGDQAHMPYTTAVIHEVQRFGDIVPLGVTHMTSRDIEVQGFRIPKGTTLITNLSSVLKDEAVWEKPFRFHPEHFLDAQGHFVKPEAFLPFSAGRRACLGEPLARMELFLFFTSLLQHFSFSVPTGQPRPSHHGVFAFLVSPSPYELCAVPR
Experiment: Cytochrome panel assay with activity outcomes
Details: recombinant CYP, pro-luciferin dealkylation, luminescence, p450-cyp2d6; series mostly up to 57.1 µM; activity, negative = inhibition: at the top concentration
% is set by controls: 0 for no effect and ±100 for the full control effect.

activity, negative = inhibition, inactive:
N[C@@H](C(=O)O)c1ccc(C(=O)O)c(O)c1 1.24%
CCOc1cc(NC(=S)NCC2CCCO2)c(OCC)cc1NC(=O)c1ccccc1C (stereo not drawn) -28.8%
O=C(O)Cc1ccc2ocnc2c1 19.2%
N#Cc1cccc(NC(=O)N2CC3(CCN(C(=O)c4cnccn4)CC3)C2)c1 -5.46%
CC(=O)N1CCC2(CCCN(c3ccccc3)C2)CC1 -9.94%
Cc1nc2cnc(Oc3ccccc3)nc2n(C)c1=O 1.84%
CN1CCC2(CC1)CCN(C(=O)c1cc(C(F)(F)F)cc(C(F)(F)F)c1)CC2 0.0116%
CCn1ccc(C(=O)NC2C(=O)N3C(C(=O)O)=C(C)CSC23)n1 (stereo not drawn) 17%
NS(=O)(=O)c1ccc(N=Nc2ccc(O)c(C(=O)O)c2)cc1 -7.58% [at 11.4 µM]
CC(C)NC(=O)N1CCC2(CC1)CCN(C(=O)c1ccncc1)CC2 -3.15%
COc1ccc(-c2cc(C(=O)NCc3cccnc3)no2)cc1OC -16.4%
N=C(N)CCNC(=O)[C@@H]1CCC(N)=N1 2.49% [at 11.4 µM]
COC(=O)[C@@H]1O[C@@H](SCCN)[C@@H](O)[C@H](O)[C@H]1O -0.405% [at 11.4 µM]
CCn1c(C)c(C)c2cc(C(=O)Nc3cccc(Cl)c3)ccc21 -26.9%
CC(C)c1cccc2nc3c(c(C(C)(C)C)c12)Cn1c-3cccc1=O -17.1%
O=C(/C=C\NCC(=O)c1ccccc1)c1ccccc1 -15.4%
COc1ccc(N2C(=O)CCC(C(=O)O)C2c2ccc(F)cc2)cc1 (stereo not drawn) 1.51%
O=C(Nc1cccc(OC(=O)c2ccco2)c1)c1ccco1 -29.5%
C[C@@]12C(=O)OC(=O)[C@]1(C)[C@H]1CC[C@@H]2O1 8.05% [at 25.6 µM]
O=C(Nc1cccc(-c2cn3cccnc3n2)c1)c1ccco1 -3.97%
CCOC(=O)N/N=C1/C[C@@H](O)[C@@H](O)[C@@H]2[C@@H]3C(=O)N(Cc4ccc5c(c4)OCO5)C(=O)[C@H]3CC[C@@H]12 6.47% [at 11.4 µM]
CN(C)C(=O)c1ccc(-c2ccc3ncnc(N4CCNCC4)c3c2)cc1 -14%
O=C1[C@H]2[C@H]3[C@H](O)[C@H](O)C/C(=N/OCc4ccccc4)[C@@H]3CC[C@@H]2C(=O)N1C[C@@H]1CCCO1 10% [at 11.4 µM]
C[C@](N)(C(=O)O)c1ccc(-c2nn[nH]n2)cc1 -0.522%
CCCCNc1nc(-c2ccccc2)c(C(=O)OCC)cc1C#N -13.6%
N#Cc1c(-c2ccccc2)nc(-c2ccccc2)[nH]c1=O 8.25%
Cn1c2c(c(=O)n(C)c1=O)C(C(F)(F)F)(C(F)(F)F)N=C(c1ccc(Cl)cc1)N2 18.2%
c1ccc(NN(Cc2cnccn2)c2ccccc2)cc1 -16.2% [at 11.4 µM]
S=C(S)NCCN1CCNCC1 -7.83% [at 11.4 µM]
CNc1nc(C)cc(C)c1S(=O)(=O)c1ccc(C)cc1 11.4%
COc1ccc(-c2csc(NC(=O)CCn3cnc4ccccc4c3=O)n2)cc1OC -11.6%
COCCN1C(=O)C(=O)/C(=C(/O)c2cccc(OC)c2)C1c1ccco1 (stereo not drawn) 0.167%
CO[C@@H]1COC(=O)[C@@H](CCSC)NC(=O)C/C=C\[C@@H](C)COC(=O)CCC[C@H]1C 6.34% [at 11.4 µM]
Fc1ccc2nc(Nc3nc4c(s3)CCCC4)sc2c1 -30%
COCC(=O)N/N=C/c1ccc(Sc2nc3ccccc3s2)o1 -14.8%
C/C(=N/O)[C@@H]1C[C@H](CC(=O)O)C1(C)C -1.22% [at 11.4 µM]
CCOC(=O)N/N=C(/C)c1ccc([N+](=O)[O-])o1 8.4%
CNc1nc(NCCOC23CC4CC(CC(C4)C2)C3)nc(OCC(F)(F)F)n1 -17%
CCC1(C)Nc2ccccc2C(=O)N1O (stereo not drawn) 18.2%
COc1ccc(-c2nc3cnc(Oc4cccc(Cl)c4)nc3n(C[C@H]3CCCO3)c2=O)cc1 5.96%
COc1ccc(-c2csc(-n3ncc(-c4cccs4)c3N)n2)cc1 11.5%
CO[C@@H]1/C=C\CC(=O)N[C@@H](C)C(=O)OC[C@@H](OC)[C@H](C)CCCC(=O)OC[C@H]1C 17% [at 11.4 µM]
Cc1cc(NC(=O)C2CCCC2)n(-c2nc3ccccc3[nH]2)n1 -10.9%
COCCNc1ncnc2ccc(-c3cccc(NS(C)(=O)=O)c3)cc12 -1.19%
COC(=O)[C@@]1(Cc2ccccc2)[C@@H]2C(=CC(=O)[C@H]2CC(=O)C(=O)N(C)C)CN1C(=O)c1ccccc1 -11.1%
Cc1[nH]n(C(C)(C)C)c(=O)c1Sc1ccccc1 -13.6%
O=C(Nc1ccccc1)N1CCSc2cc(Cl)ccc21 -11.2%
CCCCOC(=O)Nc1ccc(C)c(Cl)c1 -20.5%
O=C(O)c1ccccc1-c1ccccc1C(=O)Nc1ccc2c(c1)Cc1cc(F)ccc1-2 -13.4% [at 11.4 µM]
O=C(ON=C1CCN(S(=O)(=O)c2ccccc2)CC1)c1ccccc1 -11.1%

AC50, active:
CN1CCN(c2ncncc2-c2ccccc2Cl)CC1 12.6 µM
N/N=C1/c2ccccc2N[C@H]1OC(=O)Nc1ccccc1 3.16 µM
CCN(CC(=O)Nc1ccc([N+](=O)[O-])cc1OC)c1ccccc1 14.1 µM
Cc1cccc(OCCSCc2nc3ccccc3[nH]2)c1 0.282 µM
CC(=O)N[C@H](c1ccccc1)[C@@]1(C)C[C@@H]1[C@@H](C)C(=O)Nc1ccc2ccccc2c1 2 µM
CN(Cc1ccco1)c1ccnc(-c2cccnc2)n1 7.94 µM
COn1c(SCc2cccc(Cl)c2)nc2ccccc2c1=O 0.891 µM
O=C(NC1CCCCC1)C12CC3CC(C1)CC(n1cncn1)(C3)C2 11.2 µM
CC(=O)NCCNc1ncnc2ccc(-c3ccccc3C)cc12 20 µM
O=C(CCNC(=O)Cn1ccc2ccccc2c1=O)NCCCN1CCN(c2ccc(F)cc2)CC1 10 µM
Cn1c(OCc2ccc3c(c2)OCO3)nc2c1c(=O)n(Cc1ccc(Cl)c(Cl)c1)c(=O)n2C 5.01 µM
CCN1C(=O)C(CC(=O)Nc2ccc(Br)cc2)N(CCCc2ccccc2)C1=S (stereo not drawn) 10 µM
CN(C)Cc1ccccc1-c1nc(NCc2cccs2)c2ccccc2n1 20 µM
